Records with an inconclusive call do not appear. Entries that show only a call come without a potency. Calls of active or inactive are those of the source. Unless noted, calls come from the whole dose curve; as a rule, active = well fitted curve in the direction sought with a large enough effect in the repeat runs; inconclusive = weak or mixed curves; inactive = no such curve, though single readings can be large; an effect the other way counts as inactive or inconclusive.

Androgen receptor (Homo sapiens), sequence (P10275 whole entry, looked up): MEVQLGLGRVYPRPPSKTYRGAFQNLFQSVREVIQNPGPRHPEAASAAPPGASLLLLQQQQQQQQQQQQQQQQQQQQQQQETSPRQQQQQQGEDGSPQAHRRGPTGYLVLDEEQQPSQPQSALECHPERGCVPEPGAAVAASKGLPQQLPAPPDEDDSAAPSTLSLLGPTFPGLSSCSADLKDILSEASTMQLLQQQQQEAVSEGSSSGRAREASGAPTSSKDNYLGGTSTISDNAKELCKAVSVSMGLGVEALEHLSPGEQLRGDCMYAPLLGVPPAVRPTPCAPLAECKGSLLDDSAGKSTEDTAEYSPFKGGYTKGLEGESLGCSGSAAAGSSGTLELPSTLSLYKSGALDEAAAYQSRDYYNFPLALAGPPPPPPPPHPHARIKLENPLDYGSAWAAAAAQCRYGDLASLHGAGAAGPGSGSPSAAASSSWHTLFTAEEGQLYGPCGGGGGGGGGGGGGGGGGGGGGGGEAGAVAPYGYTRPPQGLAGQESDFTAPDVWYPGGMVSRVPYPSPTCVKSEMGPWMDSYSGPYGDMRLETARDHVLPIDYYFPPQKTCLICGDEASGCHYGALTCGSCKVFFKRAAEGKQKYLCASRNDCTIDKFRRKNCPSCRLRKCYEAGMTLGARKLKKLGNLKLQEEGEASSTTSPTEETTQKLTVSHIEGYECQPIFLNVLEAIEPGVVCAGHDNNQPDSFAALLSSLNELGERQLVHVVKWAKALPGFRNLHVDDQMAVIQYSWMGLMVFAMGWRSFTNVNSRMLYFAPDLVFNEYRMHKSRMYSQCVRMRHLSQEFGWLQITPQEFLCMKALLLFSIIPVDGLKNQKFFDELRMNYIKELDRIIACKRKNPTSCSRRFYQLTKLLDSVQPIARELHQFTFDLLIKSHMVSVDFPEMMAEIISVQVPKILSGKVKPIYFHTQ

System in one experiment: not listed separately
Nature of the experiment: qHTS assay to identify small molecule agonists of the estrogen receptor beta (ER-beta) signaling pathway - cell viability counter screen (AID 1259380). Note: nearly all actives have a fitted effect of over 30% in size. Note: potency is the fitted concentration of half-maximal effect. To be noted: ER-beta-bla HEK293T viability, CellTiter-Glo luminescence, 16 h; series mostly up to 92.4 µM. The method in brief:
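ER-beta-UAS-bla HEK293T cells in medium with 2% charcoal-stripped FBS were preincubated 6 hr at 37C, dosed with compound in DMSO for 16 hr, then after the bla read, CellTiter-Glo was added for 30 min at room temperature; luminescence recorded.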
Background: qHTS replaces the single test concentration by a dilution series.
As to `CC1CCCCC1NC(=O)Nc1ccccc1` (stereo unspecified), the Potency entry was “inactive”.

In the case of `CCCSC(=O)N(CCC)CCC`, the Potency result is “inactive”.

Regarding `CC1(C(=O)Nc2ccc(O)c(Cl)c2Cl)CCCCC1`, the Potency result is “inactive”.

As to `N#CC(CCc1ccc(Cl)cc1)(Cn1cncn1)c1ccccc1` (stereo unspecified), the Potency is 68.6 µM (active).

With `CCS(=O)(=O)CCSP(=O)(OC)OC`, the Potency result was “inactive”.

Consider `[As]#[In]`, for which the Potency entry was “inactive”.

For `O=C(CCN1CC1)OCC(CO)(COC(=O)CCN1CC1)COC(=O)CCN1CC1`, the Potency result was “inactive”.

`COc1cccc2c1cc([N+](=O)[O-])c1c(C(=O)O)cc3c(c12)OCO3`: the Potency is 48.6 µM (active).

On to `CC(CC(C#N)(c1ccccc1)c1ccccc1)N(C)C` (stereo unspecified), for which the Potency was 60.8 µM (active).

As to `Fc1ccc(C2(Cn3cncn3)OC2c2ccccc2Cl)cc1` (stereo unspecified), the Potency was 17.2 µM (active).

`COC(=O)COc1ccc(Cl)cc1Cl`: the Potency entry was “inactive”.

For the molecule `CCCCC(=O)Cl`, the Potency result was “inactive”.

As to `O=[N+]([O-])c1cccc(O)c1`, the Potency result is “inactive”.

Regarding `CCCCN(CCCCO)N=O`, the Potency result was “inactive”.

As to `CCCCCCBr`, the Potency entry is “inactive”.

Take `CCCSP(=O)(OCC)Oc1ccc(Br)cc1Cl` (stereo unspecified): the Potency result is “inactive”.

Take `Cc1ccccc1CO[C@@H]1C[C@@]2(C(C)C)CC[C@]1(C)O2`: the Potency entry is “inactive”.

As for `O=[N+]([O-])c1cccc2c([N+](=O)[O-])cccc12`, the Potency is 10.9 µM (active).

On to `CCNc1nc(NC(C)C)nc(OC)n1`, for which the Potency entry was “inactive”.

In the case of `COC(C)(C)C`, the Potency result is “inactive”.

Take `CC(C)COP(=O)(OCC(C)C)OCC(C)C`: the Potency result is “inactive”.

`CNC(=O)Oc1cccc(C(C)C)c1`: the Potency entry is “inactive”.

As to `COc1cc(OC)nc(Sc2cccc(Cl)c2C(=O)O)n1`, the Potency entry is “inactive”.

On to `CCC#N`, for which the Potency entry is “inactive”.

`CC(C1CC1)C(O)(Cn1cncn1)c1ccc(Cl)cc1` (stereo unspecified): the Potency result was “inactive”.

As to `CC1CCC(=O)O1` (stereo unspecified), the Potency entry was “inactive”.

Consider `CC(C)[N+](=O)[O-]`, for which the Potency result was “inactive”.

Consider `COc1cccc(C(=O)NN(C(=O)c2cc(C)cc(C)c2)C(C)(C)C)c1C`, for which the Potency entry is “inactive”.

For `CCOC(=O)NC(=S)Nc1ccccc1NC(=S)NC(=O)OCC`, the Potency entry was “inactive”.

As for `COCC(=O)N(c1c(C)cccc1C)N1CCOC1=O`, the Potency result is “inactive”.

As to `O=[N+]([O-])c1cc(Cl)c(Cl)c(Cl)c1`, the Potency entry is “inactive”.

Turning to `ClCC(Cl)Cl`, the Potency entry was “inactive”.

As for `N#CC(O)c1ccccc1` (stereo unspecified), the Potency entry is “inactive”.

The next experiment has as its target Androgen receptor (Homo sapiens) (UniProt P10275). Kind of experiment: qHTS assay to identify small molecule agonists of the androgen receptor (AR) signaling pathway in the presence of an antagonist (AID 1259381; calls by dose curve; note: nearly all actives have a fitted effect of over 15% in size). To be noted: MDA-kb2 MMTV-luciferase, AR agonist + nilutamide, 16 h; series mostly up to 92.4 µM. The method in brief: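 MDA-kb2 human breast carcinoma cells carrying an MMTV-luciferase reporter (AR- and GR-responsive) were treated with compounds at 15 concentrations plus 3.0uM final nilutamide for 16hr at 37C without CO2; luminescence was read after ONE-Glo addition.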
For `N#CC(CCc1ccc(Cl)cc1)(Cn1cncn1)c1ccccc1` (stereo unspecified), the Potency result is “inactive”.

As for `Cc1ccccc1CO[C@@H]1C[C@@]2(C(C)C)CC[C@]1(C)O2`, the Potency entry is “inactive”.

Consider `O=[N+]([O-])c1cccc2c([N+](=O)[O-])cccc12`, for which the Potency entry is “inactive”.

System in the next experiment: not listed separately
Nature of the experiment: qHTS assay to identify small molecule antagonists of the estrogen receptor beta (ER-beta) signaling pathway - cell viability counter screen (AID 1259382). Note: nearly all actives have a fitted effect of over 55% in size. Note: potency is the fitted concentration of half-maximal effect. The settings on record: ER-beta-UAS-bla HEK293T viability, CellTiter-Glo luminescence, 16 h; series mostly up to 92.4 µM. In a few lines: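 ER-beta-UAS-bla HEK293T cells (2,000/well, 2% charcoal-stripped FBS) were pre-incubated 6 hr at 37C, then given compound plus 1nM final 17-beta-estradiol for 16 hr. Viability was read in the same wells by CellTiter-Glo luminescence after 30 min at room temperature.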
Turning to `CC1CCCCC1NC(=O)Nc1ccccc1` (stereo unspecified), the Potency result is “inactive”.

On to `CCCSC(=O)N(CCC)CCC`, for which the Potency result is “inactive”.

Consider `CC1(C(=O)Nc2ccc(O)c(Cl)c2Cl)CCCCC1`, for which the Potency result is “inactive”.

As for `N#CC(CCc1ccc(Cl)cc1)(Cn1cncn1)c1ccccc1` (stereo unspecified), the Potency was 48.6 µM (active).

For `CCS(=O)(=O)CCSP(=O)(OC)OC`, the Potency entry was “inactive”.

Take `[As]#[In]`: the Potency result is “inactive”.

Regarding `O=C(CCN1CC1)OCC(CO)(COC(=O)CCN1CC1)COC(=O)CCN1CC1`, the Potency entry was “inactive”.

As for `COc1cccc2c1cc([N+](=O)[O-])c1c(C(=O)O)cc3c(c12)OCO3`, the Potency is 54.5 µM (active).

For `COC(=O)COc1ccc(Cl)cc1Cl`, the Potency entry is “inactive”.

Take `CCCCC(=O)Cl`: the Potency entry is “inactive”.

Regarding `O=[N+]([O-])c1cccc(O)c1`, the Potency result was “inactive”.

For the molecule `CCCCN(CCCCO)N=O`, the Potency result is “inactive”.

As for `CCCCCCBr`, the Potency result was “inactive”.

Consider `CCCSP(=O)(OCC)Oc1ccc(Br)cc1Cl` (stereo unspecified), for which the Potency result was “inactive”.

For `O=C(Nc1ccccc1)N(Cc1ccc(Cl)cc1)C1CCCC1`, the Potency result was “inactive”.

For `Cc1ccccc1CO[C@@H]1C[C@@]2(C(C)C)CC[C@]1(C)O2`, the Potency entry was “inactive”.

With `CCNc1nc(NC(C)C)nc(OC)n1`, the Potency entry is “inactive”.

In the case of `COC(C)(C)C`, the Potency result is “inactive”.

As for `CC(C)COP(=O)(OCC(C)C)OCC(C)C`, the Potency entry is “inactive”.

Regarding `CNC(=O)Oc1cccc(C(C)C)c1`, the Potency result is “inactive”.

With `COc1cc(OC)nc(Sc2cccc(Cl)c2C(=O)O)n1`, the Potency result is “inactive”.

In the case of `C[C@]1(O)CC[C@H]2[C@@H]3CCC4=CC(=O)CC[C@]4(C)[C@@]3(F)[C@@H](O)C[C@@]21C`, the Potency result is “inactive”.

Take `CCC#N`: the Potency result is “inactive”.

For `CC(C1CC1)C(O)(Cn1cncn1)c1ccc(Cl)cc1` (stereo unspecified), the Potency entry was “inactive”.

In the case of `CC1CCC(=O)O1` (stereo unspecified), the Potency result was “inactive”.

Turning to `CC(C)[N+](=O)[O-]`, the Potency entry was “inactive”.

`COc1cccc(C(=O)NN(C(=O)c2cc(C)cc(C)c2)C(C)(C)C)c1C`: the Potency entry is “inactive”.

With `CCOC(=O)NC(=S)Nc1ccccc1NC(=S)NC(=O)OCC`, the Potency entry was “inactive”.

For the molecule `COCC(=O)N(c1c(C)cccc1C)N1CCOC1=O`, the Potency result is “inactive”.

`CCOP(=S)(Oc1cnc(C(C)(C)C)nc1)OC(C)C` (stereo unspecified): the Potency result was “inactive”.

On to `O=[N+]([O-])c1cc(Cl)c(Cl)c(Cl)c1`, for which the Potency entry was “inactive”.

As for `CCCCOC(=O)c1ccccc1N`, the Potency result is “inactive”.

Turning to `ClCC(Cl)Cl`, the Potency result was “inactive”.

For the molecule `N#CC(O)c1ccccc1` (stereo unspecified), the Potency result is “inactive”.

The target in a further experiment is Estrogen receptor (Homo sapiens) (UniProt P03372). Kind of experiment: qHTS assay to identify small molecule agonists of the estrogen receptor alpha (ER-alpha) signaling pathway in the presence of an antagonist (AID 1259383; calls by dose curve; note: top concentration of the series differs between compounds; nearly all actives have a fitted effect of over 15% in size). To be noted: VM7Luc4E2 cells, ERE-luciferase, +ICI-182,780, 22 h; series mostly up to 92.4 µM. In a few lines: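 VM7Luc4E2 cells (endogenous full-length ER-alpha, 4×ERE-luciferase) were precultured 5 days in phenol red-free medium with 10% charcoal-stripped FBS, given 10.0nM ICI-182,780 (final), then treated with compounds at 15 concentrations for 22hr at 37C; luminescence read with ONE-Glo.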
Estrogen receptor (Homo sapiens), sequence (P03372 whole entry, looked up): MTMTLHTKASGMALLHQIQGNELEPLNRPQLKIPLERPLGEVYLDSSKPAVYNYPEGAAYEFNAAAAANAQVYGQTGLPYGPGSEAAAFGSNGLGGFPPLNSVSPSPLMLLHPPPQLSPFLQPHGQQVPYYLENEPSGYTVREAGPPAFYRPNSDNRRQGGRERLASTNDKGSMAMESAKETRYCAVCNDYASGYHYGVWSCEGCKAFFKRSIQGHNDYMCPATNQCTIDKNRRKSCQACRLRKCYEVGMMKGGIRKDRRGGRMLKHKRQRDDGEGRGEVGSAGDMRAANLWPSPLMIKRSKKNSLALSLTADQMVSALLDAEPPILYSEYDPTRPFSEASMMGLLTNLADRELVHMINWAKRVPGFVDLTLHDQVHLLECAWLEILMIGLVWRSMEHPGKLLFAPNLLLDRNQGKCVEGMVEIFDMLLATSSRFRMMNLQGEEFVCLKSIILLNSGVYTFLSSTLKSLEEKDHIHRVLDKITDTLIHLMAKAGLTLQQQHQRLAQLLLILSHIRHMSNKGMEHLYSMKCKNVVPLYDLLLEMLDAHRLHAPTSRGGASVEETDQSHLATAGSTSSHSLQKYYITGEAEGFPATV
With `N#CC(CCc1ccc(Cl)cc1)(Cn1cncn1)c1ccccc1` (stereo unspecified), the Potency entry was “inactive”.

As to `C=CCC1=C(C)[C@@H](OC(=O)[C@@H]2[C@@H](C=C(C)C)C2(C)C)CC1=O`, the Potency result was “inactive”.

As to `CC(CC(C#N)(c1ccccc1)c1ccccc1)N(C)C` (stereo unspecified), the Potency result was “inactive”.

As for `Fc1ccc(C2(Cn3cncn3)OC2c2ccccc2Cl)cc1` (stereo unspecified), the Potency result was “inactive”.

On to `CCCCN(CCCCO)N=O`, for which the Potency result was “inactive”.

As for `O=[N+]([O-])c1cc(Cl)c(Cl)c(Cl)c1`, the Potency entry was “inactive”.

Values taken from PubChem BioAssay (Tox21).
